# Compound activity: PubChem BioAssay, National Center for Advancing Translational Sciences (NCATS)
# Pf growth 48h: P. falciparum growth inhibition at 48 hours (one generation); P. falciparum luciferase growth in erythrocytes, 48 h; Potency, µM (top dose mostly 28.7 µM), most hits filed as inhibitors; actives 5.9% (n = 310,000); AID 504832
#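 Here the parasites carry a stable luciferase gene and grow inside erythrocytes in Albumax-based RPMI medium with compound for one erythrocytic cycle. Activity is scored as loss of luminescent signal.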
# Pf growth 96h: P. falciparum growth inhibition at 96 hours | Potency, µM (doses to about 28.7 µM), hits mostly inhibitors | AID 504834 | P. falciparum luciferase reporter growth, 96 h | actives 6.9% (n = 320,000)
#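 96 h incubation, 37 C, 5% CO2, of luciferase-reporter P. falciparum-infected RBCs (2% hematocrit, 0.05% parasitemia final) with test compounds; endpoint luminescence.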
# AMA1-RON2 inh: AMA1-RON2 (P. falciparum) interaction inhibition | AID 720542 | actives 0.2% (n = 360,000) | AlphaScreen AMA1-biotinylated RON2 peptide binding | Potency, µM (top dose mostly 58.2 µM), hits mostly inhibitors; note: nearly all actives have a fitted effect of over 45% in size
#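 AMA1 (3D7) with his tag at 25 nM final met compounds first, then biotinylated RON2 peptide at 25 nM; detection used donor plus acceptor beads, 10 µg/mL apiece, read by AlphaScreen after 30 min at room temperature.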
# HCV inh: blocks hepatitis C virus | Huh7.5.1 HCVcc-Cre infection, luciferase reporter, 44 h | Potency, µM (titrated, usually from 41.8 µM), hits mostly inhibitors | actives 3.4% (n = 340,000)
#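 Seed cells (1,000/well) for 4 h; treat with compound and infect with HCVcc-Cre, moi about 0.5. Incubate 44 h, then detect luciferase activity.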
# Hits are given with their value; – = inactive; ? = inconclusive; · = no result given; [ ] = another dose, or the depositor's remark. An excerpt weighted towards active compounds, which were near 11% of everything screened. Calls come from the whole dose curve; as a rule, active = well fitted curve in the direction sought with a large enough effect; inconclusive = small, poorly fitted or top-dose-only effect, or another doubt; inactive = no such curve, though single readings can be large; an effect the other way counts as inactive or inconclusive.
SMILES,Pf growth 48h,Pf growth 96h,AMA1-RON2 inh,HCV inh
CCOC(=O)c1sc2nc(SCC#N)n(CCCN3CCCC3=O)c(=O)c2c1C,10µM,?,–,?
CCOC(=O)/C(=N/Nc1ccc(C)cc1)S(=O)(=O)c1ccc(Cl)cc1,–,·,–,–
O=c1cc(CN2CCCCC2)c2c(ccc3ccccc32)o1,·,·,–,·
COc1ccc(Nc2nc(-c3sc(C)nc3C)cs2)cc1,–,–,–,8.9µM
COc1ccc(NC(=O)c2ccc(-c3csc(C)n3)cc2)cc1,–,–,–,7.1µM
CCc1ccc(NC(=O)N2CCN(C(=O)C3CCCO3)CC2)cc1 (stereo not given),–,–,–,–
Cc1cccc(N2CCN(C(=O)c3ccncc3)CC2)c1C,–,–,–,?
O=C(NCc1nc2ccccc2[nH]1)c1ccc(Cl)c(S(=O)(=O)N2CCCC2)c1,10.4µM,–,–,–
COc1ccc(OC)c(C(c2nnnn2C2CCCC2)N2CCN(c3ccccc3)CC2)c1 (stereo not given),?,?,?,–
O=C(N/N=C/c1ccc(C(F)(F)F)cc1)c1ccncc1,–,1.7µM,–,–
COc1ccccc1CNC(=O)Cc1ccccc1,–,–,–,–
CC(=O)c1ccc(C(C)(C)c2ccc(C(C)=O)s2)s1,?,12µM,–,?
CCOc1ccc(C(C)NC(=O)c2ccc3c(c2)NC(=O)C(C)S3)cc1OCC (stereo not given),2.3µM,1.9µM,–,–
CCOC(=O)c1sc(NC(=O)CCN2C(=O)c3cccc([N+](=O)[O-])c3C2=O)c(C(=O)OCC)c1C,–,–,–,–
CCOC(=O)[C@]12CCC=C1N(CCC1=CCCCC1)C(=O)[C@H](CC(=O)NCCCCc1ccccc1)C2,·,·,–,·
O=C(Nc1cc(C2CC2)nn1-c1ccccc1)c1ccc(F)cc1,·,·,–,–
N#Cc1c(N2CCCCC2)nc(N2CCCCC2)c2c1CCN(Cc1ccccc1)C2,3.7µM,–,–,?
Cc1cc2oc(=O)cc(CN3CCCCC3)c2cc1O,–,–,–,–
Cc1ccc(C(=O)CSc2nc(O)cc(=O)[nH]2)cc1C,–,?,–,–
CN(C)c1ccc(NC(=O)c2ccc(COc3cccc(Cl)c3)o2)cc1,·,·,28µM,–
COC(=O)C/C=C/[C@@H](C)[C@@H](/C=N/OC[C@H]1O[C@H](c2ccccc2)C=C[C@@H]1Oc1ccc(OC)cc1)NS(=O)(=O)c1ccc(C)cc1,12µM,7.4µM,·,–[8.37 µM]
CC(C)(C)NCc1cc(Cl)ccc1OCc1cccs1,?,9.3µM,–,?
COc1cc(CNC(C)(C)C)cc(Br)c1OCc1cccs1,?,–,–[11.6 µM],20µM
CSc1cccc(NC(=O)C2CCCN2S(=O)(=O)c2ccc(Br)s2)c1 (stereo not given),·,10µM,–,–
COc1ccc2c(=O)c(C(=O)NCCc3ccc(OC)c(OC)c3)c[nH]c2c1,10µM,?,–,–
SMILES,Pf growth 48h,Pf growth 96h,AMA1-RON2 inh,HCV inh
O=C(NCCCN1CCCCCC1)c1ccc2c(Cl)c3c(nc2c1)CCCC3,?,–,–,0.631µM
O=C(C[n+]1ccc2ccccc2c1)Nc1cc(C(F)(F)F)ccc1Cl,1.3µM,?,–,?
CCN1C(=NCCc2cccs2)N[C@@H](c2cccs2)C(C(=O)OC)=C1C,7.4µM,?,–,–
CC(NC(=O)Nc1ccc(Cl)c(Cl)c1)C(c1ccccc1)N1CCOCC1 (stereo not given),?,5.2µM,–,?
COc1ccc(NS(=O)(=O)c2cc(NC(=O)c3ccccc3F)ccc2N2CCCC2)cc1,?,?,–,?
CCc1ccc2oc(C(=O)NCC(c3ccc(OC)cc3)N3CCCCC3)c(C)c2c1 (stereo not given),?,–,–,?
C=C1C(=O)O[C@@H]2C[C@@H](C)[C@@H]3C4OC4C(=O)[C@@]3(C)[C@@H](O)[C@H]12 (stereo not given in full),3.3µM,3.3µM,–,?
O=C(O)CCNC(=O)/C(=C/C=C/c1ccccc1)NC(=O)c1ccccc1,–,–,–,–
Cc1cccc(OCC(=O)Nc2cc(S(=O)(=O)N3CCCCC3)ccc2N2CCN(C)CC2)c1,?,?,–,?
CCN(CC)CCN(Cc1cc2cc3c(cc2[nH]c1=O)OCCO3)C(=O)NC1CCCCC1,–,–,–,–
COc1ccc(C(C(=O)NC2CCCC2)N(C(=O)c2ccco2)c2cc3c(cc2C(C)=O)OCO3)cc1 (stereo not given),–,–,–,–
CCCCN1C(=O)c2ccc(C(=O)NC3(C)CCS(=O)(=O)C3)cc2C1=O (stereo not given),–,–,–,–
Cc1ccc(C(=O)N2CCN(S(=O)(=O)N3CCCCC3)CC2)cc1,–,10.4µM,–,–
COc1ccc(OCC(=O)Nc2c(C(=O)N3CCN(C)CC3)oc3ccccc23)cc1,–,9.3µM,–,–
Cc1ccc(S(=O)(=O)N2CCN(CC(=O)NC3CCCc4ccccc43)CC2)cc1C (stereo not given),?,·,–,32µM
O=C1CSC(=Nc2ccc(O)cc2)N1c1ccc(O)cc1,?,10µM,–,–
O=C(NCCN1CCN(c2ccccc2)CC1)Nc1ccccc1Br,–,–,–,–
O=C(CN(C(=O)CSc1nnc(COc2ccccc2)o1)c1ccc(F)cc1)NC1CCCCC1,11.7µM,?,–,?
CC(=O)Oc1c(Br)cc(N(C(C)=O)S(=O)(=O)c2ccccc2)c2ccccc12,3.3µM,?,–,?
CCOc1ccc2oc(C(=O)N3CCN(c4ccccn4)CC3)c(C)c2c1,–,13µM,?,–
COc1cc(C(=O)NNC2=NC(C)(C)Cc3cc(C)c(C)cc32)cc(OC)c1OC,–,–,–,–
CCCOc1ccc(Oc2nc(-c3ccncc3)nc3ccccc23)cc1,1.31µM,1.04µM,–,?
COc1ccc(C(CNC(=O)c2cc3ccccc3cc2OC)N2CCCC2)cc1 (stereo not given),·,4.15µM,–,?
Cc1nnc(NC(=O)Nc2cccc(Cl)c2)s1,?,–,–,?
O=C1NC(=O)N(CCc2ccc(F)cc2)C(=O)/C1=C\C=C\c1ccccc1,–,?,–,4µM
SMILES,Pf growth 48h,Pf growth 96h,AMA1-RON2 inh,HCV inh
CC12CCC(=O)N1C(C(=O)Nc1cc(Cl)ccc1N1CCOCC1)CS2 (stereo not given),?,?,–,–
O=S(=O)(c1ccc(F)cc1)c1nc(-c2ccco2)oc1NCCCn1ccnc1,·,·,–,·
N#Cc1c(-c2ccco2)cc(-c2cccnc2)nc1N,–,–,–,11µM
CCCCCCC(=O)NNC(=O)CC(=O)Nc1ccccc1C(=O)O,–,?,–,?
Fc1ccc2nc(C3CCCCN3Cc3nc(CC4CC4)no3)[nH]c2c1 (stereo not given),?,–,–,–
Cc1ccc(NC(=O)CCC(=O)NNC(=O)Nc2cccc(Cl)c2)c(C)c1,?,–,–,–
